Compound activity: PubChem BioAssay, National Center for Advancing Translational Sciences (NCATS)
Nrf2 activator: Nrf2 pathway activation | AREc32 ARE-luciferase reporter (MCF7-derived line), luminescence, 24 h | Potency, µM (titrated, usually from 46.1 µM), without a hit: at the top dose activation, actives largely listed as activators | hit rate 0.31% among 410,000 | AID 624171; note: potency is the fitted concentration of half-maximal effect; % of control where 0% means no effect; nearly all actives have a fitted effect of over 65% in size
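Luminescent ARE reporter assay in AREc32_Fluc cells: overnight plating at 37 deg C, 24 hr compound incubation, Steady-Glo added, 30 min RT before reading.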
ALOX12 inh: inhibitors of human 12S-lipoxygenase ALOX12; P18054; purified 12hLO, xylenol orange hydroperoxide absorbance; Potency, µM (top dose mostly 108 µM), inactives show at the highest dose activity change, negative = inhibition, most hits filed as inhibitors; hit rate 1.1% among 580,000; note: potency is the fitted concentration of half-maximal effect; % is set by controls: 0 for no effect and ±100 for the full control effect
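Purified human 12hLO (150 nM final) in 25 mM Hepes, 0.01% Triton X-100, pH 7.0 was preincubated 15 min at room temperature with compound. Then 40 uM arachidonic acid was added, 30 min. Hydroperoxide was read by Fe-XO absorbance ratio 573/405 nm.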
A549 tox: A549 cytotoxicity, counter-screen for Nrf2 inhibitors; A549 ARE-Fluc cells, CellTiter-Fluor viability, 18-24 h; Potency, µM (doses to about 46 µM), inactives show top-dose activity change, negative = cytotoxicity, hits mostly inhibitors; hit rate 0.16% among 390,000; AID 504648; note: potency is the fitted concentration of half-maximal effect; % is set by controls: 0 for no effect and ±100 for the full control effect
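Cytotoxicity counterscreen: CellTiter-Fluor fluorescence was measured in A549 ARE_Fluc cells after 18-24 h of compound exposure in a concentration series. The subsequent BugLite luminescent read reports ARE-luciferase activity.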
LDHA inh: LDHA (human) enzyme inhibition | purified LDHA, NADH/diaphorase-resazurin fluorescence; stronger effect = lower value | AID 1347041 | hit rate 0.15% among 480,000 | P00338 | activity change, % (values are at about 110 or 230 µM); in the data active = activity change below about -30%; inconclusive = mostly about -25% to -30%;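 note: plate controls were DMSO wells for no effect and wells without enzyme for full effect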
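LDH5 2 nM; NADH 0.06 mM, pyruvate 0.2 mM; 200 mM Tris pH 7.4, EDTA, Tween-20; 5 min RT. Detection: diaphorase 0.133 mg/mL + resazurin 37 µM, fluorescence ex540/em590 at 0 and 20 min; normalized to enzyme-free and DMSO wells.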
Nrf2 inh: blocks Nrf2 signaling. A549 ARE-Fluc reporter, luciferase luminescence, 18-24 h. Potency, µM (doses to about 46 µM), for inactives: at the highest dose activity change, negative = inhibition, usual class: inhibitors. hit rate 2.1% among 360,000; note: potency is the fitted concentration of half-maximal effect; % is set by controls: 0 for no effect and ±100 for the full control effect; nearly all actives have a fitted effect of over 60% in size
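Nrf2 activity is the BugLite luminescence, read 15 min after reagent at room temperature, following CellTiter-Fluor cytotoxicity readout (30 min, 37C). Compound titrations were applied for 18-24 h to 5000 A549 ARE_Fluc cells/well in 5% FBS OPTI-MEM.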
mIDH1 inhibitor: human IDH1 R132H inhibition | O75874 | IDH1-R132H enzyme, NADPH consumption, diaphorase/resazurin fluorescence | Potency, µM (titrated, usually from 76.6 µM), for the others: top-dose activity change, negative = inhibition, usual class: inhibitors | hit rate 0.093% among 390,000; note: potency is the fitted concentration of half-maximal effect; % is set by controls: 0 for no effect and ±100 for the full control effect; nearly all actives have a fitted effect of over 65% in size
Target sequence (O75874 whole entry R132H, stated change not applied): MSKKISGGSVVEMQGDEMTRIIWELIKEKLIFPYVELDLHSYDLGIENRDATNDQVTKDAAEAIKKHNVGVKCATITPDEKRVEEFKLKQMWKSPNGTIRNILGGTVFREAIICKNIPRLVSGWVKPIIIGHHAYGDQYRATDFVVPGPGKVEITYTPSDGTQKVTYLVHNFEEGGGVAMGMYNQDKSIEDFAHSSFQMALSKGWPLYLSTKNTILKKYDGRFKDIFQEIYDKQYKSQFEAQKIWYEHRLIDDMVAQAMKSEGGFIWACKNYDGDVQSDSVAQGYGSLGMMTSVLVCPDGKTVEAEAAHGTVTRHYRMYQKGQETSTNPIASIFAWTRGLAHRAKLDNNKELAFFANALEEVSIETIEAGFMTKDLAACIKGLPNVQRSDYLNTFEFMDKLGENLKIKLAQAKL
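IDH1-R132H (0.5 ug/mL) preincubated 30 min with compound, then NADPH (0.016 mM) and alpha-KG (2 mM) added; 80 min at RT, pH 7.5. Remaining NADPH coupled via diaphorase/resazurin to fluorescence (540/590 nm); concentration-response curves normalized to no-enzyme control.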
Numbers without * were called inactive; ? = inconclusive; . = not tested or not shown; ! = not active in a repeat; [ ] = dose if it differs, or a comment. The list is not random: actives were taken first. Their share in the collection is about 2.7%. Unless noted, calls come from the whole dose curve; as a rule, active = well fitted curve in the direction sought with a large enough effect; inconclusive = small, poorly fitted or top-dose-only effect, or another doubt; inactive = no such curve, though single readings can be large; an effect the other way counts as inactive or inconclusive.

SMILES	Nrf2 activator	ALOX12 inh	A549 tox	LDHA inh	Nrf2 inh	mIDH1 inhibitor
COc1ccc2c(c[n+](C)c3c4cc5c(cc4ccc23)OCO5)c1OC	.	9.7µM*!	.	.	.	.
Cc1nc(-c2ccccc2Br)cc([C@H]2CN3CC[C@H]2C[C@@H]3CNC(=O)CSCC(=O)O)n1	.	-4%	.	.	.	.
O=C(c1ccccc1)C(CN1CCCC1)c1ccccc1 (stereo not given)	?	-13%	-11%	-8	?	-4%
COc1ccccc1OCCCn1cc(C(=O)C(F)(F)F)c2cc(Br)ccc21	.	-17%	.	14	.	.
CCCCCCCCn1sccc1=O	-5%	45µM*	-4%	-3	16%	-5%
O=C(NC1CCCCC1)N1C[C@@H]2C[C@H](C1)c1c(-c3cncnc3)ccc(=O)n1C2	.	16%[176 µM]	.	.	.	.
COc1ccc(CNC[C@H]2C[C@@H]3CCN2C[C@@H]3c2cc(-c3ccc(F)cc3)nn2C)cc1	.	87%[176 µM]	.	.	.	.
COc1ccc(CCNC(=O)N2c3ccccc3Sc3ccccc32)cc1	0%	0%	?	-5	16µM*	2%
C#C[C@H]1CN2CC[C@H]1C[C@@H]2CNC(=O)c1ccc(-c2ccccc2)cc1	.	28%[176 µM]	.	.	.	.
Cc1ccc(N2C(=O)NC(=O)/C(=C/c3ccc(OC(=O)c4cccs4)cc3)C2=O)cc1	2%	45µM*	.	-9	5%	9%
CC[C@H]1CN2CC[C@H]1C[C@@H]2COC(=O)Nc1ccc(C(C)(C)C)cc1	.	45µM*	.	.	.	.
COc1ccccc1N1C(=O)NC(=O)/C(=C/c2ccc3c(c2)Cc2ccccc2-3)C1=O	0%	?	11%	-33*	?	-9%
C=C(C)C(Cc1c(OC)ccc(C(=O)/C=C/c2ccc(O)cc2)c1O)OO (stereo not given)	?	20µM*	-9%	-1	-6%	?
N#CC1(c2ccccc2)CCN(C(=O)[C@H]2CCC[C@@H](O)C2)CC1	.	44%	.	.	.	.
CC(C)Cn1nc(C(=O)NCC2(N3CCOCC3)CCCCC2)c2ccccc2c1=O	.	?	.	-12	.	.
CC[n+]1c(SC)ccc2cc(OC)ccc21	0%	?	?	-1	18µM*	-4%
CCn1nc(-c2ccccc2)nc2c(=O)n(C)c(=O)nc1-2	-2%	.	4.1µM*	29	2.9µM*	13%
O=C([C@H]1CN2CC[C@H]1C[C@@H]2Cn1cc(CO)nn1)N1CCCC1	.	9%[176 µM]	.	.	.	.
C/C(CC(c1ccccc1)c1c(O)c2ccccc2oc1=O)=N\Nc1ccc([N+](=O)[O-])cc1[N+](=O)[O-] (stereo not given)	15%	-17%	?	3	23µM*	-11%
CC(=O)OCC(=O)[C@H]1CC[C@H]2[C@@H]3CC[C@H]4C[C@H](O)CC[C@]4(C)[C@H]3C(=O)C[C@]12C	-1%	-4%	0%	-7	-14%	24%
COc1cc2c(cc1OCc1cccnc1)N(C(=O)Cc1cccc(Cl)c1)CC21CCN(CC(=O)O)CC1	.	21%	.	.	.	.
COc1ccc(CCNCc2cccc(Br)c2)cc1	.	1.3µM*	.	-1	.	.
CC(C)(O)/C=C/C(=O)C(C)(O)C1C(O)CC2(C)C3CC=C4C(C=C(O)C(=O)C4(C)C)C3(C)C(=O)CC12C (stereo not given)	-2%	-4%	2.3µM*	-4	1.5µM*	-1%
CCCS(=O)(=O)Nc1ccc(=O)n2c1[C@@H]1C[C@@H](CN(C(=O)Nc3ccc(OC)cc3)C1)C2	.	-4%	.	.	.	.
COc1ccc(N2CC3CCC(C2)N3CC(F)(F)F)cn1	.	0%[6.33 µM]	.	.	.	.
Cc1ncc2c(n1)C[C@@H]1CC[C@H]2N1C(=O)c1ccsc1	.	7%	.	.	.	.
CC(C)CCN1CCC2(CC1)C(=O)Nc1ccccc12	.	2%[12.5 µM]	.	.	.	.
